From PubChem BioAssay
GDH-TPI counter: inhibits GDH-TPI coupling enzymes, artifact for Mtb FBA screen. GDH-TPI coupled enzyme counterscreen, NADH absorbance. inhibition, % at 4.8 µM. actives 1.2% (n = 360,000); in the data active = inhibition above about 30%
Mtb BioA inh: blocks M. tuberculosis BioA enzyme activity; purified M. tuberculosis BioA enzyme, plate reader; inhibition, % at 9.99 µM; actives 0.096% (n = 360,000); AID 602481; in the data active = inhibition above about 40%
FBA Mtb inh: inhibits M. tuberculosis FBA enzyme; P9WQA3; purified M. tuberculosis FBA, fluorescence read-out; inhibition, % at 1 µM; actives 2.3% (n = 360,000); AID 588726; in the data active = inhibition above about 27%
Target sequence (P9WQA3 whole entry, looked up): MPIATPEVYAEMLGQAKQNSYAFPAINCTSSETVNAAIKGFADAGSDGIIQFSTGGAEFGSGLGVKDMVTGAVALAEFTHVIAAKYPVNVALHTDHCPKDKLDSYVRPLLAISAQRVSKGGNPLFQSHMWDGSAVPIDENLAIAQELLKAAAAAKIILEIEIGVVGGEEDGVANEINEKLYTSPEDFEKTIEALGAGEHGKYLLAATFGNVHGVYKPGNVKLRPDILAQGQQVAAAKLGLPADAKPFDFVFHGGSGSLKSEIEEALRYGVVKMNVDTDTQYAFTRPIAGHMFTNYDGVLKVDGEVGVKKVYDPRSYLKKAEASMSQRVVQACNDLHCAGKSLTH
FadD28 FP inh: blocks FadD28 binding to the bisubstrate probe | fluorescence polarization | inhibition, % at 12.5 µM | actives 0.22% (n = 360,000) | AID 588549; in the data active = inhibition above about 8.5%, passing the limit was not always enough
Rv3671c inh: Rv3671c (M. tuberculosis) protease inhibition. P9WHR9. inhibition, % at 5.96 µM. actives 0.048% (n = 320,000). AID 2606; in the data active = inhibition above about 38%;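 also: extracellular domain of Rv3671c used as enzyme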
Numbers stand for hits; n = inactive; x = not tested or not shown; + = active, no number; ! = not confirmed by another sample. Most compounds without a hit are left out; they make up all but 3% or so of the library.

SMILES	GDH-TPI counter	Mtb BioA inh	FBA Mtb inh	FadD28 FP inh	Rv3671c inh
O=C(C[C@H]1C=C[C@@H](NC(=O)CC2CC2)[C@H](CO)O1)NCc1ccc(Cl)cc1	x	n	x	x	x
Cc1c(C(=O)N2CCCC2)sc(NC(=O)c2ccco2)c1C#N	31	n	n	n	n
COC(=O)c1ccc2c(C)c(C3(O)CCCCC3)[nH]c2c1	n	n	+	n	n
CN1C(=O)c2cc(NS(=O)(=O)c3ccccc3Cl)ccc2OC[C@H]2O[C@H](CC(=O)O)CC[C@H]21	x	n	x	x	x
CC1CCN(CCCNC(=O)c2coc3nc4ccccc4nc23)CC1	n	n	+	n	n
COc1ccccc1NC=C1C(=O)OC2(CCCCC2)OC1=O	33	n	n	n	n
COc1ccc(NC(=O)N(C)C[C@H]2Oc3ncc(-c4ccc(C#N)cc4)cc3C(=O)N([C@H](C)CO)C[C@H]2C)cc1	x	n	x	x	x
C[C@H]1CN([C@@H](C)CO)C(=O)c2cccc(NS(=O)(=O)c3cccs3)c2O[C@@H]1CN(C)C(=O)NC1CCCCC1	x	n	x	x	x
CCC(C)[C@H](NC(=O)OC(C)(C)C)C(=O)N/N=C/c1ccc2nccnc2c1 (stereo partly specified)	n	n	n	n	n
O=C(CCN1C(=O)S/C(=C/c2ccccc2)C1=O)Nc1ccc(O)c(C(=O)O)c1	42	n	n	n	n
COc1ccc(S(=O)(=O)N(C)C[C@@H]2Oc3c(NC(=O)NC4CCCCC4)cccc3C(=O)N([C@@H](C)CO)C[C@@H]2C)cc1	x	n	x	x	x
O=C(NCC1CCCO1)C(=O)N/N=C/c1ccc(O)c(Cl)c1 (stereo unspecified)	55	n	n	n	n
O=C(Nc1nc2ccccc2n1CCN1CCOCC1)c1ccccc1	n	n	n	n	n
CN1CCN(C(=O)C[C@@H]2CC[C@@H]3[C@H](COC[C@@H](O)CN3Cc3ccc4c(c3)OCO4)O2)CC1	x	n	x	x	x
Cc1nc2ccccc2c(=O)n1CCCN1CCOCC1	n	x	n	n	n
CCc1nc(-c2ccc(-c3ccc(OC)cc3)nc2OC)no1	n	n	152	n	n
O=C(N[C@H]1C=C[C@H](CC(=O)N2CCC(Cc3ccccc3)CC2)O[C@H]1CO)c1cnccn1	x	n	x	x	x
CC(=O)c1c(C)n(CCO)c2ccc(O)cc12	n	n	n	n	n
C[C@H]1CN([C@@H](C)CO)C(=O)Cc2cc(NC(=O)c3ccncc3)ccc2O[C@H]1CN(C)CC1CCCCC1	x	n	x	x	x
C[C@@H]1CN([C@@H](C)CO)C(=O)c2ccccc2-c2ccccc2CO[C@@H]1CN(C)S(=O)(=O)c1ccc(Cl)cc1	x	n	x	x	x
CC1C(=O)NN=C1C(=O)N/N=C\c1ccc(O)cc1O (stereo unspecified)	62	n	n	n	n
CC(C)NC(=O)N(C)C[C@H]1Oc2ccc(NC(=O)C3CCCCC3)cc2CC(=O)N([C@@H](C)CO)C[C@H]1C	x	n	x	x	x
Cc1cc(NS(=O)(=O)c2ccc(NC(=O)c3ccco3)cc2)nc(C)n1	n	n	n	n	n
C=C(C)c1cccc(C(C)(C)NC(=O)N2CCCCC2CC)c1 (stereo unspecified)	n	n	180	n	n
Cc1c(CC(=O)N[C@H](C(=O)O)C(C)C)c(=O)oc2cc3c(cc12)CCC(C)(C)O3	n	n	153.0	n	x
SMILES	GDH-TPI counter	Mtb BioA inh	FBA Mtb inh	FadD28 FP inh	Rv3671c inh
COc1ccc(Br)cc1CNC(=O)CCC(=O)N1CCSc2ccccc21	n	n	n	n	n
CCCS(=O)(=O)Nc1c(C(=O)O)[nH]c2ccc(OC)cc12	n	n	129	n	n
COc1ccccc1-c1cn(CC[C@H]2CC[C@H](NC(=O)CCN3CCCCC3)[C@@H](CO)O2)nn1	x	n	x	x	x
Nc1cc(-c2ccccc2)n2c(n1)nc1ccccc12	n	n	n	n	n
CCN(Cc1ccccc1)c1ccc(/C=N/NS(=O)(=O)c2ccc(C)c([N+](=O)[O-])c2)cc1	32	x	n	n	n
Cc1cc(C)n2nc(C)c(Br)c2n1	n	n	n	n	n
COc1ccc(-c2coc3cc(O)ccc3c2=O)cc1OC	n	n	n	n	n
CCOc1ccc(/C=C(\C#N)C(=O)Nc2ccccn2)cc1	38	n	n	n	n
COc1ccc(/C=C2\SC(=O)N(CCC(=O)Nc3ccccc3)C2=O)cc1OC	n	x	n	n	n
Cc1nc2oc3c(NCc4ccccc4)ncnc3c2c2c1COC(C)(C)C2	n	n	n	n	n
CN(CCO)c1nc(N)c(C#N)c(CC#N)c1C#N	33.8	n	n	n	n
COc1ccc2cc3cc(C(=O)N(C)C4CCCCC4)oc3nc2c1	39	n	n	n	n
C/C=C/c1ccc([C@H]2[C@@H](CO)N(C(C)=O)[C@@H]2CNC(=O)CC2CC2)cc1	x	n	x	x	x
C[C@@H]1CN([C@@H](C)CO)S(=O)(=O)c2ccc(C#CCN(C)C)cc2O[C@H]1CN(C)C(=O)CC1CC1	x	n	x	x	x
COc1ccc(NC(=O)Nc2ccc3c(c2)C(=O)N([C@@H](C)CO)C[C@H](C)[C@@H](CN(C)C(=O)NC(C)C)O3)cc1	x	n	x	x	x
COc1ccc(S(=O)(=O)N2c3ccccc3OCC2C)cc1 (stereo unspecified)	n	x	n	n	n
COc1ccc(S(=O)(=O)N2CCOc3ccccc32)cc1	n	n	154	n	n
COc1cccc2c1C(=O)c1c(O)c3c(c(O)c1C2=O)C[C@@](O)(C(=O)CO)C[C@@H]3O[C@H]1C[C@H](N)[C@@H](O)[C@H](C)O1	n	n	n	64	n
CC(C)CNc1oc(-c2ccc(F)cc2)nc1C#N	n	n	128	n	n
COc1cc(OC)cc(-c2c(-c3ccc(C(C)=O)cc3)c3cc(-c4cccc5[nH]ccc45)ccc3n2C)c1	36	n	n	n	n
O=C1C2ON(c3ccccc3)C(c3ccccn3)C2C(=O)N1c1ccc(Br)cc1 (stereo unspecified)	n	n	n	13	n
O=C(O)c1cc(-c2ccco2)nc2ccccc12	n	n	180.6	n	n
CO[C@H]1CN(C)C(=O)c2cc(NC(=O)c3nc4ccccc4s3)ccc2OC[C@H](C)N(Cc2cccnc2)C[C@H]1C	x	n	x	x	x
COc1ccc(C(=O)N/N=C/c2sc(=O)n(Cc3cccc(C(=O)O)c3)c2Cl)cc1	36	n	n	n	n
Cc1ccc(/C=C/C(=O)Nc2nccs2)o1	51.6	n	n	n	n
SMILES	GDH-TPI counter	Mtb BioA inh	FBA Mtb inh	FadD28 FP inh	Rv3671c inh
COc1ccc(-c2nc(C#N)c(N3CCCCCC3)o2)cc1	n	n	194	n	n
O=c1c(-c2nc3ccccc3s2)cccn1Cc1ccc(Cl)cc1	n	n	142	n	n
Cc1c(OCC(=O)NC(Cc2ccc(Cl)cc2)C(=O)O)ccc2c1oc(=O)c1ccccc12 (stereo unspecified)	n	n	n	n	n
Cc1noc(C)c1NC(=O)N[C@@H]1CC[C@H](CC(=O)N2CCCCC2)O[C@H]1CO	x	n	x	x	x
CCOc1ccc(-c2nnc(NC(=O)COc3ccccc3F)o2)cc1	n	n	n	n	x
COc1ccc(C)cc1-n1nnnc1SC/C(O)=C(\C#N)c1nc2ccccc2[nH]1	36	n	n	n	n
C[C@H](CO)N1C[C@H](C)[C@H](CN(C)S(=O)(=O)c2cn(C)cn2)OCc2cn(nn2)CCCC1=O	x	n	x	x	x
COc1ccccc1CNC(=O)COc1ccccc1C	n	n	n	n	x
Cc1noc(C)c1S(=O)(=O)N(C)C[C@H]1OCCCC[C@H](C)Oc2ccc(NC(=O)Nc3ccc(F)cc3)cc2C(=O)N([C@H](C)CO)C[C@@H]1C	x	n	x	x	x
COc1ccc(NC(=O)Nc2cccc3c2O[C@@H](CN(C)C)[C@@H](C)CN([C@H](C)CO)C3=O)cc1	x	n	x	x	x
